# MARV entry inh: inhibitors of Marburg virus binding or entry into cells; Potency, µM (series often up to 49.2 µM), without a hit: top-dose activity change, negative = inhibition, usual class: inhibitors; actives 6.5% (n = 18,000); Marburg virus pseudotype entry/binding inhibition, cell-based; AID 720532
# Lassa entry: inhibitors of Lassa virus binding or entry into cells | Lassa virus pseudotyped entry inhibition, cell-based qHTS | Potency, µM (doses to about 49.2 µM), for the others: at the top dose activity change, negative = inhibition, actives largely listed as inhibitors | actives 4.1% (n = 18,000) | AID 720533
# * marks the source's active call; other numbers are inactive results; u = inconclusive; x = no result given; ! = not confirmed by another sample; [ ] = another dose, or the depositor's remark. Sampled rows, rich in hits. Any-hit rate of the full collection: about 8%. The call rests on the fitted dose curve; tested in HEK293 cells. On the % scale 0 is the no-effect control and ±100 the full control effect; potency means the concentration at half of the fitted maximal effect.
SMILES,MARV entry inh,Lassa entry
N[C@H](CO)Cc1cnc[nH]1,2%,-16%
Cc1ncc(COP(=O)(O)O)c(CN)c1O,1%,-9%
Cc1cccc(CNc2ncncc2-c2cccc(NS(C)(=O)=O)c2)c1,4%,-6%
CN(C)CCC=C1c2ccccc2C(C)(C)c2ccccc21,4.5µM*,18µM*
O=C(O)COCCN1CCN(C(c2ccccc2)c2ccc(Cl)cc2)CC1 (stereo unspecified),7%,2%
CC(=O)Oc1ccc(/C=C/C(=O)CC2OC(Oc3cc(OC(C)=O)c4c(c3)O[C@@H](c3ccc(OC(C)=O)cc3)CC4=O)C(OC(C)=O)C(OC(C)=O)C2OC(C)=O)cc1 (stereo partly specified),-39%,u
c1ccc2sc(C3(NCC4CC4)CCCCC3)cc2c1,14µM*,u
O=C1c2cc(O)cc(O)c2OC[C@@H]1c1ccc(O)c(O)c1,17%,-3%
CCCC=Cc1ccc(CN2C(C(C)C)C(=O)N(Cc3cn(CCC4OCCO4)nn3)CCS2(=O)=O)cc1 (stereo unspecified),-25%,x
CC(=O)C1=C(O)[C@@H]2[C@@H]3c4c[nH]c5cccc(c45)C[C@@H]3C(C)(C)N2C1=O,12%,-5%
COc1ccc([C@]23Cc4cc(OC)c(OC)cc4[C@H](O2)C2=C(CC4(CCCCC4)OC2=O)O3)cc1,2%[8.59 µM],-3%[8.59 µM]
COc1ccc(C(=O)OC2C[C@H]3CC[C@@H](C2)N3C)cc1OC (stereo partly specified),-20%[17.8 µM],9%[17.8 µM]
O=C1NC(=O)c2cc(Nc3ccccc3)c(Nc3ccccc3)cc21,u,11µM*
Cc1c2c(c(O)c3c(O)cccc13)C(=O)O[C@H]2C1C(N(C)C)C(O)=C(C(N)=O)C(=O)[C@H]1O (stereo partly specified),8.9µM*,-1%
CC1=CC2C(=O)c3cccc(O)c3C(=O)C2C(O)=C1 (stereo unspecified),11%,-5%
OCCNCCCOc1cccc(Cl)c1Cl,6.3µM*,u
C[C@H](NCc1ccccc1)c1ccccc1,-1%,1%
CCOC(=O)NN=C1C[C@@H](O)[C@@H](O)[C@@H]2[C@H]3C(=O)N(Cc4ccccc4)C(=O)[C@@H]3CC[C@@H]12,25%[8.59 µM],8%[8.59 µM]
CC(C)c1cc(/C=C(\C#N)C(=O)NCCCc2ccccc2)cc(C(C)C)c1O,u,25µM*
Cn1cnc2c(F)c(Nc3ccc(Br)cc3Cl)c(C(=O)NOCCO)cc21,8%,9%
COc1ccc2c3c1O[C@H]1C(=O)CC[C@@]4(O)C(C2)N(CC2CC2)CCC314 (stereo partly specified),u,-7%
CN(C)CCC=C1c2ccccc2CCc2ccccc21,10µM*,u
CN1CCCC(CN2c3ccccc3Sc3ccccc32)C1 (stereo unspecified),11µM*,28µM*
COc1cc(C)c(CN2C[C@H](Sc3nc4ccccc4[nH]3)C[C@H]2C(=O)N(C)C)cc1C,23%,-6%
COC(=O)CC=C[C@H](C)[C@H](Cc1ccccc1Br)OC,50%[8.59 µM],-11%[8.59 µM]
SMILES,MARV entry inh,Lassa entry
CC[C@H]1OC(=O)[C@H](C)C(=O)[C@H](C)[C@@H](O[C@@H]2O[C@H](C)C[C@H](N(C)C)[C@H]2O)[C@](C)(OC)C[C@@H](C)C(=O)[C@H](C)[C@H]2N(CCCCn3cnc(-c4cccnc4)c3)C(=O)O[C@]12C,-20%,-26%
COCCNc1nc(-c2ccccc2C)nc2ccccc12,-1%,-2%
COC(=O)C1=C(C)C(=O)[C@]2(O)c3ccccc3N(C)[C@]12C,18%[8.59 µM],-18%[8.59 µM]
OC[C@H]1O[C@@H](n2cnc3cncnc32)[C@H](O)[C@@H]1O,3.2µM*,7.9µM*
Cc1cc(I)ccc1Nc1c(C(=O)NOCC2CC2)cc(F)c(F)c1F,11µM*,u
C[C@@H](O)CNC(C)(C)CC(=O)N[C@@H]1CCc2ccccc2N(Cc2ccc(-c3ccccc3-c3nn[nH]n3)cc2)C1=O,11%,8%
OCCN1CCN(CC/C=C2/c3ccccc3Sc3ccc(Cl)cc32)CC1,u,-28%[17.8 µM]
CCCC[C@H](NC(=O)[C@H](CC(C)C)NC(=O)CNC(=O)[C@@H](NC(=O)[C@H](Cc1ccccc1)NC(=O)[C@H](CO)NC(=O)[C@@H](N)CC(=O)O)C(C)C)C(N)=O,1%,1%
O=C(CCN1Cc2ccccc2OC(c2ccccc2F)C1)N1CCC(N2CCCC(O)C2)CC1 (stereo unspecified),u,-7%
CO[C@@H]1[C@@H](O[C@@H]2O[C@H](C)[C@@H](O[C@H]3C[C@@](C)(O)[C@@H](O)[C@H](C)O3)[C@H](N(C)C)[C@H]2O)[C@@H](CC=O)C[C@@H](C)[C@@H](O[C@@H]2CC[C@H](N(C)C)[C@@H](C)O2)/C=C/C=C/C[C@@H](C)OC(=O)C[C@H]1OC(C)=O,3.2µM*,u
Cc1ccc2c(c1)Cc1c(C(=O)NC3CCCCC3)nn(-c3ccc(Cl)cc3Cl)c1-2,u,-8%
CCC(=O)C(C(=O)OC)[C@H](CCc1ccccc1)NC(=O)OC (stereo partly specified),-19%,0%
CC1(C)C(O)CC(O)[C@]2(C)C1CC(O)[C@]1(C)C2CC[C@@]2(C)C(c3ccoc3)OC(=O)C3O[C@]312 (stereo partly specified),u,2%
C=C1C2CC[C@@]3(C)C(c4ccoc4)OC(=O)C[C@@]13OC1CC(OC(C)=O)C(C)(C)C(CC(=O)OC)[C@@]12C (stereo partly specified),13µM*,u
CNCC(=O)c1ccc(O)c(O)c1,16µM*,-15%
Nc1ncn([C@H]2O[C@@H](CO)[C@@H](O)[C@@H]2O)c(=O)n1,3.2µM*,2µM*
CCn1c(-c2nonc2N)nc2ccccc21,u,19%
COc1ccccc1C1(O)CCN(CCCn2c3ccccc3c3ccccc32)CC1,4µM*,u
CCOC(=O)N1CCN(Cc2ccc3c(c2)CN(C(=O)c2ccc4ncccc4c2)CCO3)CC1,-8%,1%
Cc1cnc(CNC(=O)c2c3n(c(C)cc2=O)-c2ccccc2SC(c2ccsc2)C3)cn1 (stereo unspecified),4%,-12%
CC[C@]1(O)CC(O[C@@H]2CC(N(C)C)C(O)C(C)O2)c2c(cc3c(c2O)C(=O)c2c(O)cccc2C3=O)C1C(=O)OC (stereo partly specified),20µM*,-26%
COc1ccc(/C=C/C(=O)c2ccc(O)cc2O)cc1,4%,11%
c1cc2cc(c1)C[n+]1ccc(c3ccccc31)NCc1ccc(cc1)CNc1cc[n+](c3ccccc13)C2,10%,-3%
CC1=C[C@@H]2c3cccc4[nH]cc(c34)C[C@H]2N(C)C1,7%,-14%

# Assay outcomes: PubChem BioAssay, National Center for Advancing Translational Sciences (NCATS)
